# Experimental data from PubChem BioAssay (NCATS).
# “And” between values parts separate entries of the source, which are not always exact repeats. Identical values can stand only once. Inconclusive results are not listed. This is one part of the list. The source made the active and inactive calls. Unless noted, calls come from the whole dose curve; as a rule, active = well fitted curve in the direction sought with a large enough effect; inconclusive = small, poorly fitted or top-dose-only effect, or another doubt; inactive = no such curve, though single readings can be large; an effect the other way counts as inactive or inconclusive.
# Experiments:
# [1] = target: Lysosomal acid glucosylceramidase (Homo sapiens) (UniProt P04062); assay: Glucocerebrosidase-p2 (AID 348; in the data active = potency below about 10 µM; note: potency is the fitted concentration of half-maximal effect); settings: purified GBA, blue fluorogenic substrate, 40 min
# Summary of the method: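 Normal human glucocerebrosidase (0.2 nM) with blue fluorogenic substrate (80 uM final) in citrate/phosphate pH 5.9 with 10mM sodium taurocholate, 0.01% tween-20; 40 min RT, NaOH/glycine stop; fluorescence Ex 365/Em 440; AC50 from a titration from 0.6 nM upwards.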
# [2] = AP1 Signaling Pathway (AID 357; active = well fitted curve in either direction with a large enough effect, not every such curve was filed as active;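 note: ME-180 reporter cells stimulated with EGF at its EC50 level; % is set by controls: 0 for no effect and ±100 for the full control effect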); settings: ME-180 AP-1-bla reporter, EGF-induced, beta-lactamase ratio, 5 h; at 7.69 µM (top of the series) unless noted
# Summary of the method: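 Cells are seeded overnight, exposed to compound titrations and an EC50 level of EGF for 5 hours at 37 °C, then loaded with CCF4 dye for 2.5 hours. Beta-lactamase activity under the AP-1 element is read as a blue/green ratio.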
# [3] = target: Cytochrome P450 1A2 (Homo sapiens) (UniProt P05177); assay: p450-cyp1a2 (AID 410; calls by dose curve; note: potency is the fitted concentration of half-maximal effect;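 for activity change, negative = inhibition: -100% = full effect of reference inhibitor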)
# Summary of the method: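 O-Demethylation of luciferin 6' methyl ether by human CYP1A2 is monitored as luciferase luminescence. Substrate sits at Km (100uM); enzyme is 20nM. Values are scaled to 57 uM furafylline as maximal inhibition.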
# [4] = NFAT Signaling Pathway (AID 444; active = well fitted curve in either direction with a large enough effect, not every such curve was filed as active;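 note: carbachol stimulus at about its EC50 of 1 µM final; % is set by controls: 0 for no effect and ±100 for the full control effect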); settings: Jurkat NFAT-bla M1, carbachol, beta-lactamase ratio, 5 h; at 7.69 µM (top of the series) unless noted
# Summary of the method: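 Read-out: CCF4 FRET ratio (460 nm/530 nm) after 1 h RT dye loading, used for %activity and AC50 from titration series. Cells: Jurkat NFAT-β-lactamase/M1 line, treated with compound plus 1 uM carbachol for 5 h, 37 °C.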
# [5] = Stat Signaling Pathway (AID 446; active = well fitted curve in either direction with a large enough effect, not every such curve was filed as active;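 note: ME-180 cervical cancer cells given 40 pM IL-6 alongside compound; SIE-controlled beta-lactamase reporter measured as 460/530 nm FRET emission ratio; % is set by controls: 0 for no effect and ±100 for the full control effect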); settings: ME-180 (cervical carcinoma) SIE beta-lactamase reporter, IL-6 stimulated, 5 h; at 7.69 µM (top of the series) unless noted
# Summary of the method: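 Emission at 460 and 530 nm (excitation 405 nm) reports SIE-controlled beta-lactamase in ME-180 cells. Cells received compound with 40 pM IL-6 for 5 hrs at 37 C; data scaled between 300 pM IL-6 and 125 nM JAK-inhibitor controls.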
# [6] = target: Glucocorticoid receptor (Homo sapiens) (UniProt P04150); assay: GR-GFP Redistribution (AID 450;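 active = compounds whose dose series gives a full or clear partial fitted curve of increased nuclear translocation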; note: potency is the fitted concentration of half-maximal effect); settings: U2OS GR-GFP nuclear translocation, laser cytometry, 2 h
# [7] = target: Glucocorticoid receptor (Homo sapiens) (UniProt P04150); assay: GR-EFC Redistribution (AID 451; calls by dose curve; note: potency is the fitted concentration of half-maximal effect); settings: CHO-K1 GR-EFC translocation, beta-gal luminescence, 2 h
# Summary of the method: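 Translocation of GR-ED fusion to nuclear EA restores b-gal, read by luminescence after 1 h room-temperature detection. Engineered CHO-K1 biosensor cells, 1,000/well, exposed 2 h at 37 C to titrations up to 46 uM final.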
# [8] = target: Mitogen-activated protein kinase 10 (Mus musculus) (UniProt Q61831); assay: JNK3 AlphaScreen Assay (AID 530; active = well fitted curve in either direction with a large enough effect, not every such curve was filed as active;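 note: kinase came from lysate of stimulated human HepG2 cells; signal reports phosphorylation of biotinylated GST-cJun 1-79 at Ser73 with 10 µM ATP; % is set by controls: 0 for no effect and ±100 for the full control effect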)
# Summary of the method: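 qHTS titrations with 15 min compound pre-incubation before adding ATP (10 uM final). Read-out: AlphaScreen of Ser73-phosphorylated biotin-GST-cJun using HepG2 lysate JNK3 activated by IL-1β and TNFα.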
# [9] = target: Cytochrome P450 3A4 (Homo sapiens) (UniProt P08684); assay: qHTS Assay for Inhibitors and Substrates of Cytochrome P450 3A4 (AID 884); note: nearly all actives have a fitted effect of over 50% in size; note: potency is the fitted concentration of half-maximal effect
# Summary of the method: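 Luminescent readout of luciferin produced by CYP3A4 (20 nM) dealkylation of Luciferin-PPXE, 25 uM (its KM). NADPH-driven reaction ran 60 min at RT after 10 min compound preincubation; data scaled to 57 uM ketoconazole as 100% inhibition.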
# [10] = target: Cytochrome P450 3A4 (Homo sapiens) (UniProt P08684); assay: qHTS Assay for Activators of Cytochrome P450 3A4 (AID 885); note: nearly all actives have a fitted effect of over 65% in size
# Summary of the method: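 Activators are scored by enhanced luminescence from CYP3A4 conversion of luciferin-PPXE (25uM, equal to KM) to luciferin, after 60 min at RT with an NADPH-regenerating system.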
# [11] = target: Cytochrome P450 2C19 (Homo sapiens) (UniProt P33261); assay: qHTS Assay for Inhibitors and Substrates of Cytochrome P450 2C19 (AID 899); note: potency is the fitted concentration of half-maximal effect; nearly all actives have a fitted effect of over 60% in size
# Summary of the method: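 Luminescence readout of luciferin formed from 10uM Luciferin-H EGE (KM level) by 5 nM CYP2C19 in 50mM KPO4. 60 min NADPH-driven reaction at 37C after 10 min compound preincubation; data scaled to 57uM ketoconazole inhibition.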
# [12] = target: Dual specificity protein kinase CLK4 (Homo sapiens) (UniProt Q9HAZ1); assay: qHTS Assay for Inhibitors of CDC-like Kinase 4 (ADP-FP Assay) (AID 1795);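 note: recombinant human CLK4 phosphorylating RS repeat peptide at 1 µM ATP; % is set by controls: 0 for no effect and ±100 for the full control effect; nearly all actives have a fitted effect of over 60% in size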
# Summary of the method: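 Clk4 6.25 nM; RS peptide 100 uM; ATP 1 uM; 25 mM Tris pH 7.5, 10 mM MgCl2; 1 h reaction. ADP detected via antibody/orange tracer FP displacement; TG003 positive control.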
# [13] = Confirmation and Secondary Assay for Modulators of Hemoglobin Beta Chain Splicing at IVS2 654 locus (AID 910);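 note: HeLa cells stably carrying EGFP split by mutant beta-globin IVS2-654 intron; per-well total GFP intensity by laser scanning cytometry after 2-day treatment; % of control where 0% means no effect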
# Summary of the method: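 Readout: per-well total peak green fluorescence (488 nm ex, 500–520 nm em) from objects 5–250 µm, reflecting correct splicing of an EGFP-654 reporter. Compounds were applied for 2 days at 37 °C to overnight-plated HeLa EGFP-654 cells; controls were DMSO and 500 nM IVS2-654 PNA.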
# [14] = Confirmation and Secondary Assay for Modulators of Hemoglobin Beta Chain Splicing at IVS2 705 locus (AID 930);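 note: HeLa cells stably expressing the EGFP-705 splicing reporter; GFP fluorescence per well restored by corrected splicing of the IVS2-705 intron in EGFP; % of control where 0% means no effect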
# Summary of the method: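 Stable HeLa line with EGFP disrupted by mutant beta-globin intron 2 (705). Overnight attachment, then 2 days of compound at 37C, 5% CO2. Signal: peak GFP intensity summed over objects 5-250 µm.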
# [15] = qHTS Assay for Lipid Storage Modulators (AID 1519; calls by dose curve); settings: Drosophila S3 cells, BODIPY lipid droplet/cell ratio, laser cytometry, cells loaded with oleic acid
# Summary of the method: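 Cells seeded at 5,000 per well were treated with compounds over a concentration series and loaded with oleic acid (400 uM, as added). Lipid droplet fluorescence (488 nm excitation, 500-530 nm channel) was read by laser-scanning cytometry and normalized to 20 uM Triacsin C.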
# [16] = target: DNA dC->dU-editing enzyme APOBEC-3G (Homo sapiens) (UniProt Q9HC16); assay: qHTS for inhibitors of Vif-A3G interactions: Validation (AID 588379); note: 0% is about no effect
# Summary of the method: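 Yellow fluorescence (Ex 488, Em 500-530) of Vif-coexpressing HeLa A3G-eYFP cells, scanned by Acumen cytometer, reports blocked A3G degradation. Cells plated at 700/well overnight at 37 deg C before compound addition, then a further overnight compound incubation at 37 deg C.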
# [17] = target: Vitamin D3 receptor (Homo sapiens) (UniProt P11473); assay: qHTS for Inhibitors of the vitamin D receptor (VDR): Hit Validation in Primary Screen (AID 602199); settings: VDR-coactivator inhibition assay, qHTS confirmation; note: potency is the fitted concentration of half-maximal effect
# Summary of the method: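 With 800 nM VDR and 5 uM LG19078 agonist present, compounds were incubated 2 h at ambient temperature with Alexa 647-labelled SRC2-3. Displacement was read as polarization at 620/688 nm.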
# [18] = target: Vitamin D3 receptor (Homo sapiens) (UniProt P11473); assay: qHTS for Inhibitors of the vitamin D receptor (VDR): Hit Validation using a Fluorescein Assay (AID 602200); settings: VDR-coactivator binding, fluorescein fluorescence polarization; note: potency is the fitted concentration of half-maximal effect
# Summary of the method: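 Compounds added to VDR ligand-binding domain (1.5 uM) with agonist LG19078 (5 uM) and 5 nM SRC2-3 fluorescein peptide, final concentrations. After 2 h at ambient temperature, polarization of fluorescein emission (Ex 495 nm/Em 520 nm) measured.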
# [19] = target: Vitamin D3 receptor (Homo sapiens) (UniProt P11473); assay: qHTS for Inhibitors of the vitamin D receptor (VDR): Hit Validation using a Beta-Lactamase Assay (AID 602202); note: % is set by controls: 0 for no effect and ±100 for the full control effect
# Summary of the method: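 Beta-lactamase reporter read-out (447 nm emission of cleaved FRET substrate, 2 h) after 18 h compound exposure of HEK293 cells carrying a VDR-GAL4 fusion and UAS reporter, stimulated with LG190178.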
# [20] = qHTS for Inhibitors of the vitamin D receptor (VDR): Hit Validation using a Cytotoxicity Assay (AID 602204);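 note: plate controls were DMSO for no effect and high-concentration cycloheximide for full effect; nearly all actives have a fitted effect of over 75% in size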
# Summary of the method: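 Plated cells (20,000/well) incubate 4 h, receive test compounds, and incubate 18 h more. A luminescent reagent measuring ATP from living cells is added and read after 30 min.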
# [21] = target: 3',5'-cyclic-AMP phosphodiesterase 4B (Homo sapiens) (UniProt Q07343); assay: qHTS Assay for Inhibitors of PDE-IV (AID 607; active = well fitted activation curve with a large enough effect in the main read-out, with a control signal flat, not every such curve was filed as active; note: % of control where 0% means no effect)
# Summary of the method: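 The readout is membrane depolarisation from a cAMP-sensing CNG channel, detected with a potential dye at ex 535/em 590. Cells were HEK293-derived (endogenous PDE-IV) at 1000 cells/well, titrated up to 22.9 uM final.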
# Glucocorticoid receptor (Homo sapiens), sequence (P04150 whole entry, looked up, the tested form may be a part): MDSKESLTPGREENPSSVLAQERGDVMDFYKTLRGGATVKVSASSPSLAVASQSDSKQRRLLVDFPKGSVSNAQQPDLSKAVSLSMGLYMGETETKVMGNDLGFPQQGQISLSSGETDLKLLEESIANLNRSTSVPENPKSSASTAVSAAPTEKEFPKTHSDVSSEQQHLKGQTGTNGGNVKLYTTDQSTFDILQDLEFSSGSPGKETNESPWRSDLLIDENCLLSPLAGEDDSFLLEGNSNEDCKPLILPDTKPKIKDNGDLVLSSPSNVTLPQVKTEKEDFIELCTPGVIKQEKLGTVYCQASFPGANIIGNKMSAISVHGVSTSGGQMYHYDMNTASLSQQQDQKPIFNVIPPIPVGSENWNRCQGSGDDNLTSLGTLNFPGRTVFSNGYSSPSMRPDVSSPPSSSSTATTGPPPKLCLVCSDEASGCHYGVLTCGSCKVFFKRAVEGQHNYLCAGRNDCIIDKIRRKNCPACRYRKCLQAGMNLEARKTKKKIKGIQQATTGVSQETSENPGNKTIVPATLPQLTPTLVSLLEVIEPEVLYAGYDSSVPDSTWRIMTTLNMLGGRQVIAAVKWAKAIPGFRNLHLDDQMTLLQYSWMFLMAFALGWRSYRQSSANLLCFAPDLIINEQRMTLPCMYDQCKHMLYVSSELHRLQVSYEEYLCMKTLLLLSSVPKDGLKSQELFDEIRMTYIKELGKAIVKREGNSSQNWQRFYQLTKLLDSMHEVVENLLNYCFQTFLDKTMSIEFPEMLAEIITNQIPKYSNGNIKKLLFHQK
# Vitamin D3 receptor (Homo sapiens), sequence (P11473 whole entry, looked up, the tested form may be a part): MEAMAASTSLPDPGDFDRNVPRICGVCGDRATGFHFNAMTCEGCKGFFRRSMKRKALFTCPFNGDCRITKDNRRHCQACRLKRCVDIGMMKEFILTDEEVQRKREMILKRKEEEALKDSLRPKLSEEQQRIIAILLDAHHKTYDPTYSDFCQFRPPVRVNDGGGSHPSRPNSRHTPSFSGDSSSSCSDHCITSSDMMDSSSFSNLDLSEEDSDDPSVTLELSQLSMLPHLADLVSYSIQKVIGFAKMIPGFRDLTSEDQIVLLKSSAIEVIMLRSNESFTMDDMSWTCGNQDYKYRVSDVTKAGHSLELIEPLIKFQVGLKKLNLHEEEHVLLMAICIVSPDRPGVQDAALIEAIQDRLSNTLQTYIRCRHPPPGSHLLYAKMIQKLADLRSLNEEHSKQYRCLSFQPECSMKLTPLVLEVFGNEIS
# Cytochrome P450 3A4 (Homo sapiens), sequence (P08684 whole entry, looked up): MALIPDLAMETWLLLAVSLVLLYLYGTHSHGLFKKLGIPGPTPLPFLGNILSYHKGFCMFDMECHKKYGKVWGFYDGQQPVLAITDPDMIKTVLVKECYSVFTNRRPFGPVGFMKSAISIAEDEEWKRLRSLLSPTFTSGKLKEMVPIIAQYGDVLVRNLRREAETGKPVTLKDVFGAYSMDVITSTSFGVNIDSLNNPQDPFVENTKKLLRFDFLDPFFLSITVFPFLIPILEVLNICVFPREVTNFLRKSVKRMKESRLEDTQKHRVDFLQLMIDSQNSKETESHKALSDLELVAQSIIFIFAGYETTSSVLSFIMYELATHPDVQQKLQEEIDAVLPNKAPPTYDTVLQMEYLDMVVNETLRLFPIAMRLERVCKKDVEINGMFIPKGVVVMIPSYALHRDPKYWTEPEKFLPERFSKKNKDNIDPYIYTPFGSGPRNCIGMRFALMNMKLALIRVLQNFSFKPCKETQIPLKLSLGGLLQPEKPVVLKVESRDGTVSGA
# Lysosomal acid glucosylceramidase (Homo sapiens), sequence (P04062 whole entry, looked up): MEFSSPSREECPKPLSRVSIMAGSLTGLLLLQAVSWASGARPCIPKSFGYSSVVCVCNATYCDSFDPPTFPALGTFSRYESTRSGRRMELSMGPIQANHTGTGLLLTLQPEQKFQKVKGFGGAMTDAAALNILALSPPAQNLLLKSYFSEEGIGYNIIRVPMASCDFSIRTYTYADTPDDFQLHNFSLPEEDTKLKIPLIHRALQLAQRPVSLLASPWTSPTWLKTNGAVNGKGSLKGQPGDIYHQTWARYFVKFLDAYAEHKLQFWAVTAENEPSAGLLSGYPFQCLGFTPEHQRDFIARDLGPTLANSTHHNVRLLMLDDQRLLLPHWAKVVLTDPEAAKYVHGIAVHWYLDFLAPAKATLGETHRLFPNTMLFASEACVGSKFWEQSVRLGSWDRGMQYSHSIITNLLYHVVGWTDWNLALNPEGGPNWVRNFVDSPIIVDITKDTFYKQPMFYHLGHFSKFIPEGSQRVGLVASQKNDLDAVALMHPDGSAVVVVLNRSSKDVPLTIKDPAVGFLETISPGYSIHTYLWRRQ
# Cytochrome P450 1A2 (Homo sapiens), sequence (P05177 whole entry, looked up): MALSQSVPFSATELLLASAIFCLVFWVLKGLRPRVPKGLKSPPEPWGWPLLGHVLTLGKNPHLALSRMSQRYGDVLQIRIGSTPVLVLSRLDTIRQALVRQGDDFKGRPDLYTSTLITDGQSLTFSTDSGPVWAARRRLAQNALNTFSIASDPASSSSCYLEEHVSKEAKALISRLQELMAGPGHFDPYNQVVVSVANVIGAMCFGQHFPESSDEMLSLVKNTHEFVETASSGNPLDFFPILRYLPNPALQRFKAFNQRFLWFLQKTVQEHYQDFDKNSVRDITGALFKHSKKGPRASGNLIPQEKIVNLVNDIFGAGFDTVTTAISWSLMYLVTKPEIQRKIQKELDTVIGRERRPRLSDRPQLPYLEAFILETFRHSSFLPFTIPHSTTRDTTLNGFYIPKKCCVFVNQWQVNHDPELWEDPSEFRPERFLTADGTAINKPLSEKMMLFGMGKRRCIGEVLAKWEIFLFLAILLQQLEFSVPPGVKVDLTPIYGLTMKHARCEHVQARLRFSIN
# Dual specificity protein kinase CLK4 (Homo sapiens), sequence (Q9HAZ1 whole entry, looked up): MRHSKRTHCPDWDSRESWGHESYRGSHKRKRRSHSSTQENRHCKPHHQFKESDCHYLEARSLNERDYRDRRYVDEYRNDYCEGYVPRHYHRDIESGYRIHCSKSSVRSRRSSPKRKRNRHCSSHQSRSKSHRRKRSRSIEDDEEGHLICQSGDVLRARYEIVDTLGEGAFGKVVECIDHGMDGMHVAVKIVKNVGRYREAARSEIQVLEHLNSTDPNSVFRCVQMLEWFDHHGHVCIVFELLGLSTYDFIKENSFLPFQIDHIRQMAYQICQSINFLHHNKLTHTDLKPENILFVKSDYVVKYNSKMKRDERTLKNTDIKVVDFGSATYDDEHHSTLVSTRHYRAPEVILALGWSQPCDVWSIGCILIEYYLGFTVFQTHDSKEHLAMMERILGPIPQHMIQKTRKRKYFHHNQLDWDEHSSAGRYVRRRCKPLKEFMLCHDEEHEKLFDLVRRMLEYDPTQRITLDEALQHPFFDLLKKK
# 3',5'-cyclic-AMP phosphodiesterase 4B (Homo sapiens), sequence (Q07343 whole entry, looked up): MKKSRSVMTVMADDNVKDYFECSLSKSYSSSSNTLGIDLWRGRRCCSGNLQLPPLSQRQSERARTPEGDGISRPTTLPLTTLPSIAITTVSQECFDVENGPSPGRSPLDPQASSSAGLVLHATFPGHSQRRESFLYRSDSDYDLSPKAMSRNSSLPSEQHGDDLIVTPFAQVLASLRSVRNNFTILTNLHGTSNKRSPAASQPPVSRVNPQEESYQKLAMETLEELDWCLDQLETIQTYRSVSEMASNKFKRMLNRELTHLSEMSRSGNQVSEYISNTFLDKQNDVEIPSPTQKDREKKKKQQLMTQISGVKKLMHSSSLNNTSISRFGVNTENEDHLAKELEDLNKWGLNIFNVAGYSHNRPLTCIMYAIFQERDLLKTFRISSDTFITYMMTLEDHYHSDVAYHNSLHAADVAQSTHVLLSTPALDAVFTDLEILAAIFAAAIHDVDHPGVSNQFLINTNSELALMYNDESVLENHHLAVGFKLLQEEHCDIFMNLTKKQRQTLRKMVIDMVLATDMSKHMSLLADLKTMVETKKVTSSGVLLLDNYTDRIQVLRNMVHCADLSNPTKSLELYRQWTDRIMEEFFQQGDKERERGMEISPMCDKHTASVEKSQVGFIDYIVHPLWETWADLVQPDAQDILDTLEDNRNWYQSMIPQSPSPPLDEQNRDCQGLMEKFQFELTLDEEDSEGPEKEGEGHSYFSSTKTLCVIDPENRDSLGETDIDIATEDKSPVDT
# DNA dC->dU-editing enzyme APOBEC-3G (Homo sapiens), sequence (Q9HC16 whole entry, looked up): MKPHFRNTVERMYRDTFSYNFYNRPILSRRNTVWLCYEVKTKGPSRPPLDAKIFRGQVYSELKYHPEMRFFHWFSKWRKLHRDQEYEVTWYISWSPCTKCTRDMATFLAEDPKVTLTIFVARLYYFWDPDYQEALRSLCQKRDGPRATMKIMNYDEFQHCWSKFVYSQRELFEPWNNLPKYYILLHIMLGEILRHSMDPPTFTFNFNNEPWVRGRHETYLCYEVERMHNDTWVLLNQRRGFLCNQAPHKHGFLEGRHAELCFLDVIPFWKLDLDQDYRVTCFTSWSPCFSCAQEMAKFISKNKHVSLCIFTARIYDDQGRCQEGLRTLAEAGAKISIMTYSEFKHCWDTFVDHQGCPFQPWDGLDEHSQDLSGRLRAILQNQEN
# Cytochrome P450 2C19 (Homo sapiens), sequence (P33261 whole entry, looked up): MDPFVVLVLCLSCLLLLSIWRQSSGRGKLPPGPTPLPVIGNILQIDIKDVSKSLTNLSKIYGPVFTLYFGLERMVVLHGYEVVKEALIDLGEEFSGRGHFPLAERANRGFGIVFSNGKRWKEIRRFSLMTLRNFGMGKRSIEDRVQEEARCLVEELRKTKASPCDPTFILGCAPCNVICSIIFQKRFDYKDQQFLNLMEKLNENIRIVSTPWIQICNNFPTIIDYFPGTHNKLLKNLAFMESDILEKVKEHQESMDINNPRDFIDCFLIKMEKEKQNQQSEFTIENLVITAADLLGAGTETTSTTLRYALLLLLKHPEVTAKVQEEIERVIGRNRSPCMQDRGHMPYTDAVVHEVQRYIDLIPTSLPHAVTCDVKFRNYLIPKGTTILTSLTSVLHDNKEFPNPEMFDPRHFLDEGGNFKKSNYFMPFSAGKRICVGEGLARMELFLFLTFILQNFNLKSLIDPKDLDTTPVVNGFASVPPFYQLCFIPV
structure (smiles),measurement,setting,value
COc1ccc(CNc2ncncc2-c2ccc(N(C)C)cc2)c(OC)c1,Potency,[1],> 11.4 µM (inactive)
same,"activity change, negative = inhibition",[2],-8.89% (inactive)
same,Potency,[3],0.631 µM (active)
same,"activity change, negative = inhibition",[4],1.33% (inactive)
same,"activity, negative = inhibition",[5],0.205% (inactive)
same,Potency,[6],> 46 µM (inactive)
same,Potency,[7],> 46 µM (inactive)
same,Potency,[8],inactive
same,Potency,[9],0.199 µM (active)
same,Potency,[10],inactive
same,Potency,[11],1.58 µM (active)
same,Potency,[12],inactive
Nc1ccccc1C(=O)CC(N)C(=O)O (configuration not stated),Potency,[9],inactive
same,Potency,[13],inactive
same,outcome,[14],inactive
same,"activity change, negative = inhibition",[15]; at 57.5 µM (top of the series),9.57% (inactive) and 2.83% (inactive)
same,max response,[15]; measured here: cell count channel max response,10.9% and 14.4%
same,max response,[15]; measured here: lipid channel max response,21.6% and 17.6%
same,outcome,[16],inactive
CCCCOc1ccc(CN2C(=O)C(=O)c3cc(Br)cc(C)c32)cc1OC,Potency,[17],10 µM (active)
same,Potency,[18],8.91 µM (active)
same,Potency,[19],inactive
same,outcome,[20],inactive
COC(=O)N1CCC[C@@]2(CCN(C(=O)Nc3ccc(OC)cc3)C2)C1,Potency,[1],> 11.4 µM (inactive)
same,"activity change, negative = inhibition",[2],-11% (inactive)
same,Potency,[3],inactive
same,"activity change, negative = inhibition",[4],-1.85% (inactive)
same,"activity, negative = inhibition",[5],3.7% (inactive)
same,Potency,[7],> 46 µM (inactive)
same,Potency,[8],inactive
same,Potency,[21],inactive
same,Potency,[10],inactive
